From PubChem BioAssay AID1159580 (chemical genetic matrix, 2015)
About 2,000 (36%) of roughly 5,500 compounds were called active. Another 18% or so got no clear call; they are omitted. Cut-off read from the data, not from the text of the source: active = normalized growth mostly below about 0.91 (no sharp cut-off); inconclusive = no clear call, values can overlap the other calls; inactive = mostly above about 0.92. This is one part of the list.

Assay: chemical genetic growth profiling, strain panel (AID 1159580);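 note: tested at 20 µM; growth read once vehicle control cultures reached saturation at 30 °C; 1 = growth at the plate median or of vehicle wells; lower values mean less growth of the strain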
Conditions: S. cerevisiae deletion strains, growth OD

Measured: normalized growth

NC(=NCCC[C@H](N)C(=O)O)NO
inactive: locus YAL013W, strain DEP1, active compounds read low 1.03 | locus YAL040C, strain CLN3, active compounds read low 1 | locus YCL061C, strain MRC1 (second series), active compounds read low 1.01 | locus YDR363W, strain ESC2, active compounds read low 1.02 | locus YER002W, strain NOP16, active compounds read low 1.01 | locus YGR078C, strain PAC10, active compounds read low 1.02 | locus YNL128W, strain TEP1, active compounds read low 1 | locus YNL175C, strain NOP13, active compounds read low 1 | locus YNL197C, strain WHI3, active compounds read low 1.01 | locus YNL224C, strain SQS1, active compounds read low 0.992 | locus YOR083W, strain WHI5 (second series), active compounds read low 1.01 | locus YPL241C, strain CIN2, active compounds read low 1.01

CC(C)[C@H](N)C(=O)OCCOCn1cnc2c(=O)[nH]c(N)nc21
inactive: locus YAL021C, strain ccr4, active compounds read low 1.06 | locus YAL026C, strain drs2, active compounds read low 1.02 | locus YAL030W, strain snc1, active compounds read low 1.03 | locus YBL061C, strain skt5, active compounds read low 1.02 | locus YBR009C, strain hhf1, active compounds read low 0.961 | locus YBR023C, strain chs3, active compounds read low 1.02 | locus YBR171W, strain sec66, active compounds read low 1.01 | locus YBR231C, strain swc5, active compounds read low 0.934 | locus YBR279W, strain paf1, active compounds read low 1.02 | locus YCL011C, strain gbp2, active compounds read low 1.01 | locus YCL016C, strain dcc1, active compounds read low 1.05 | locus YCL069W, strain vba3, active compounds read low 1 | locus YCR088W, strain abp1, active compounds read low 1.02 | locus YDL005C, strain med2, active compounds read low 1.02 | locus YDL040C, strain nat1, active compounds read low 0.998 | locus YDR001C, strain nth1, active compounds read low 1.01 | locus YDR069C, strain doa4, active compounds read low 1 | locus YDR137W, strain rgp1, active compounds read low 1.08 | locus YDR159W, strain sac3, active compounds read low 0.94 | locus YDR195W, strain ref2 0.973 | locus YDR297W, strain sur2, active compounds read low 1 | locus YDR334W, strain swr1, active compounds read low 1.01 | locus YDR335W, strain msn5, active compounds read low 1.01 | locus YDR392W, strain spt3, active compounds read low 1.03 | locus YEL003W, strain gim4, active compounds read low 0.996 | locus YEL037C, strain rad23, active compounds read low 1.01 | locus YEL061C, strain CIN8 (second series), active compounds read low 1 | locus YER015W, strain faa2, active compounds read low 1.01 | locus YER016W, strain bim1, active compounds read low 1.05 | locus YER111C, strain swi4, active compounds read low 1.03 | locus YER155C, strain BEM2 (second series), active compounds read low 1.11 | locus YFR010W, strain ubp6, active compounds read low 0.974 | locus YGL167C, strain pmr1, active compounds read low 1.01 | locus YGL173C, strain kem1, active compounds read low 1.01 | locus YGL227W, strain vid30, active compounds read low 1.01 | locus YGL240W, strain doc1, active compounds read low 0.993 | locus YGL253W, strain hxk2, active compounds read low 0.981 | locus YHR013C, strain ard1, active compounds read low 1.02 | locus YHR027C, strain rpn1, active compounds read low 1.01 | locus YHR030C, strain SLT2, active compounds read low 1.07 | locus YHR079C, strain IRE1, active compounds read low 1.07 | locus YHR142W, strain chs7, active compounds read low 0.988 | locus YJL092W, strain hpr5, active compounds read low 1.01 | locus YJL095W, strain BCK1 (second series), active compounds read low 1.04 | locus YJL095W, strain BCK1, active compounds read low 1.02 | locus YJL115W, strain asf1, active compounds read low 1.01 | locus YJL129C, strain trk1, active compounds read low 0.982 | locus YJL154C, strain vps35, active compounds read low 1.01 | locus YJL164C, strain tpk1, active compounds read low 0.995 | locus YJL166W, strain qcr8, active compounds read low 1.03 | locus YJL187C, strain SWE1, active compounds read low 1 | locus YJR066W, strain TOR1, active compounds read low 0.99 | locus YKL160W, strain elf1, active compounds read low 1.06 | locus YKR026C, strain gcn3, active compounds read low 1.01 | locus YKR091W, strain srl3, active compounds read low 1.01 | locus YLL001W, strain dnm1, active compounds read low 0.96 | locus YLL026W, active compounds read low 1.01 | locus YLL041C, strain sdh2, active compounds read low 1.03 | locus YLR027C, strain aat2, active compounds read low 1.01 | locus YLR113W, strain HOG1, active compounds read low 0.977 | locus YLR221C, strain rsa3, active compounds read low 0.96 | locus YLR258W, strain gsy2, active compounds read low 1.03 | locus YLR262C, strain YPT6 (second series), active compounds read low 1.01 | locus YLR320W, strain mms22, active compounds read low 0.971 | locus YLR342W, strain FKS1, active compounds read low 1.03 | locus YLR357W, strain rsc2, active compounds read low 1.04 | locus YLR370C, strain arc18, active compounds read low 1.03 | locus YLR384C, strain iki3, active compounds read low 1.03 | locus YML120C, strain ndi1, active compounds read low 0.969 | locus YMR058W, strain fet3, active compounds read low 1.04 | locus YMR125W, strain sto1, active compounds read low 1.04 | locus YMR129W, active compounds read low 1.02 | locus YMR205C, strain PFK2, active compounds read low 1.01 | locus YMR231W, strain pep5, active compounds read low 1 | locus YNL071W, strain lat1, active compounds read low 1.02 | locus YNL183C, strain NPR1, active compounds read low 0.946 | locus YNL209W, strain ssb2, active compounds read low 1.02 | locus YNL248C, strain rpa49, active compounds read low 1.04 | locus YNL322C, strain KRE1 (second series), active compounds read low 1.04 | locus YNR049C, strain mso1, active compounds read low 0.998 | locus YOR001W, strain rrp6, active compounds read low 0.943 | locus YOR070C, strain gyp1, active compounds read low 1.03 | locus YOR080W, strain dia2, active compounds read low 1.01 | locus YOR083W, strain WHI5, active compounds read low 0.992 | locus YOR106W, strain vam3, active compounds read low 1.02 | locus YOR231W, strain MKK1, active compounds read low 1.04 | locus YOR265W, strain rbl2, active compounds read low 1.01 | locus YOR270C, strain vph1, active compounds read low 0.864 | locus YOR290C, strain snf2, active compounds read low 1.05 | locus YPL051W, strain arl3, active compounds read low 1.04 | locus YPL078C, strain atp4, active compounds read low 1.04 | locus YPL106C, strain sse1, active compounds read low 1.06 | locus YPL240C, strain hsp82, active compounds read low 1.01 | locus YPL256C, strain CLN2, active compounds read low 1.08
